Laboratory results published in the supplement of paper PMC10849652.
Of roughly 8,800 targets only a part is listed; those with a hit were picked by preference. About 0.5% of all pairs of compound and target were hits.

Assays:
Experiment in all cases: log2 fold change, soluble protein after heating vs DMSO (PISA); higher = thermal stabilisation; K562 lysate, 10 uM; active = over 0.2 and 3.5 SD of the protein, either way, in both replicates (recomputed)
[1] = compound: C#Cc1cccc(Nc2ncnc3cc(OCCOC)c(OCCOC)cc23)c1 [erlotinib]
How it was run: (§1)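 A 30 min treatment with 10 μM compound was applied to crude K562 extract at 1 mg/mL protein in PBS pH 7.4 with 1 mM MgCl2. Heating for 3 min spanned 48°C-58°C, after which aliquots were pooled, adjusted to 0.5% NP-40 at 4°C and spun at 21,000xg for 90 min. TMTpro 16plex LC-MS/MS of the supernatant, with channel sums equalised, gave values recorded as log-two fold change in thermal stability against solvent controls, from duplicates.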

[2] = compound: C/C(=N\NC(=O)C1=CC(=CC=C1)S(=O)(=O)N2CCOCC2)/C3=C(C=CC(=C3)Cl)O
How it was run: as §1

[3] = compound: C1=CC(=CC=C1C2=NC3=C(N2)C=C(C=C3)C(=O)N)OC4=CC=C(C=C4)Cl
How it was run: as §1

[4] = compound: C1=CC2=C(C=CC(=C2)/C=C\3/C(=O)NC(=NCC4=CC=CS4)S3)N=C1
How it was run: as §1

[5] = compound: C1=CC2=NC=CN=C2C=C1/C=C/3\C(=O)NC(=O)S3
How it was run: as §1

[6] = compound: C1=CC=C(C=C1)C2=NC(=C(N2)C3=CC=NC=C3)C4=CC(=C(C=C4)Cl)O
How it was run: as §1

[7] = compound: C1=CC=C2C(=C1)C3=NNC4=CC=CC(=C43)C2=O
How it was run: as §1

[8] = compound: C1CCN(C1)C(=O)NC2=CC=CC(=C2)NC3=NC=C(C(=N3)NCCC4=CN=CN4)Br
How it was run: as §1

[9] = compound: C1CN(CCC1(CC2=CC=C(C=C2)Cl)N)C3=NC=NC4=C3C=CN4
How it was run: as §1

[10] = compound: C1COCCN1CCN2C3=CC=CC=C3N=C2NC(=O)C4=CC(=CC=C4)[N+](=O)[O-] [IRAK-1-4 Inhibitor I]
How it was run: as §1

Measured: log2 fold change

RBM22 (UniProt Q9NW64)
inactive: [1] 0.028 | [2] -0.005 | [3] 0.025 | [4] -0.07 | [5] 0.013 | [6] -0.034 | [7] -0.021 | [8] -0.02 | [9] 0.009 | [10] 0.018

RBM8A (UniProt Q9Y5S9)
inactive: [1] -0.061 | [2] 0.035 | [3] -0.002 | [4] 0.069 | [5] -0.042 | [6] 0.029 | [7] 0.093 | [8] 0.086 | [9] -0.076 | [10] -0.059

RASA2 (UniProt Q15283)
Chain of UniProt Q15283 (Q15283 whole entry, looked up): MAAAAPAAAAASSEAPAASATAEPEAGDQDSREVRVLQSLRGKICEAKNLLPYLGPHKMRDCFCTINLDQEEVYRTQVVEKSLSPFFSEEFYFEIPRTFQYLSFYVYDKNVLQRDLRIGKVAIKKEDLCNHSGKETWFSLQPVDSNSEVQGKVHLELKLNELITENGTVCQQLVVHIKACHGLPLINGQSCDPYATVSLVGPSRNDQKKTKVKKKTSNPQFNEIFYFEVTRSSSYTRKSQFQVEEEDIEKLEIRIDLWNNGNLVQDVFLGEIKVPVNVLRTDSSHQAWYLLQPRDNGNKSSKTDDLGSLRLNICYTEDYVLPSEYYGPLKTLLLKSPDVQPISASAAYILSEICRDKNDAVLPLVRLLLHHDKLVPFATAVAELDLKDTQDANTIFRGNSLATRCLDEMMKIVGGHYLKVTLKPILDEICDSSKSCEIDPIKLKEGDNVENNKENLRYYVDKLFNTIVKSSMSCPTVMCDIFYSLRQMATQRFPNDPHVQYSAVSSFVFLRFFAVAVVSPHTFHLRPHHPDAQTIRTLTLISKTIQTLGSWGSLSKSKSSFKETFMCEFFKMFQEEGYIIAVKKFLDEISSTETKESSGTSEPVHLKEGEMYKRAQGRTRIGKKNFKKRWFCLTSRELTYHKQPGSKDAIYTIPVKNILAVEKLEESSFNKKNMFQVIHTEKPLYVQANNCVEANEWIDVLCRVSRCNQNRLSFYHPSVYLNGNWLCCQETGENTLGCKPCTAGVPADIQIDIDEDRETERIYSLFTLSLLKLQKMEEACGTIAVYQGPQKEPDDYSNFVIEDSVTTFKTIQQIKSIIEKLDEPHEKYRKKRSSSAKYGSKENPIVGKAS
inactive: [1] 0.016 | [2] -0.001 | [3] -0.054 | [4] -0.071 | [5] -0.028 | [6] 0.018 | [7] -0.069 | [8] -0.024 | [9] 0.028 | [10] -0.003

SCAF1 (UniProt Q9H7N4)
inactive: [1] 0.016 | [2] 0.113 | [3] 0.066 | [4] 0.218 | [5] 0.025 | [6] -0.022 | [7] 0.033 | [8] 0.047 | [9] 0.041 | [10] 0.081

RPS26P11 (UniProt Q5JNZ5)
inactive: [1] -0.028 | [2] -0.021 | [3] -0.015 | [4] -0.01 | [5] 0.039 | [6] 0.005 | [7] -0.046 | [8] -0.045 | [9] 0.008 | [10] 0.001

RNF181 (UniProt Q9P0P0)
Chain of UniProt Q9P0P0 (Q9P0P0 whole entry, looked up): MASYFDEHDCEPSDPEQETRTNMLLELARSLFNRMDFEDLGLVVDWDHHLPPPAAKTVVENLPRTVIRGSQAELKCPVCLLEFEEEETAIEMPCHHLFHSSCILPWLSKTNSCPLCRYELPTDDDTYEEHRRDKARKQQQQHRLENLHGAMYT
inactive: [1] 0.031 | [2] 0.037 | [3] 0.016 | [4] 0.036 | [5] -0.001 | [6] 0.022 | [7] -0.058 | [8] 0.03 | [9] 0.099 | [10] -0.014

RAD51C (UniProt O43502)
Chain of UniProt O43502 (O43502 whole entry, looked up): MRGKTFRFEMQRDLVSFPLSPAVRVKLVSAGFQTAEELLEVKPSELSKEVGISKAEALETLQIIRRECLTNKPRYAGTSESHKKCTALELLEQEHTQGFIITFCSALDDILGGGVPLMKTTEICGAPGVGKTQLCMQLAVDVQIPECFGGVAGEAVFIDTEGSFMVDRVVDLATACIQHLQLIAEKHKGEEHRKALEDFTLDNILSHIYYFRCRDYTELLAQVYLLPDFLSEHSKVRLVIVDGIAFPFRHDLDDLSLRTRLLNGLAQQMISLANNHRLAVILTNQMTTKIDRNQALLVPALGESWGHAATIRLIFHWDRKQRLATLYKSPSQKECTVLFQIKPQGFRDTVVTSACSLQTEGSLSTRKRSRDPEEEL
inactive: [1] 0 | [2] -0.053 | [3] 0.023 | [4] -0.074 | [5] -0.003 | [6] 0.001 | [7] -0.004 | [8] 0.017 | [9] 0.02 | [10] -0.051

RDX (UniProt P35241)
inactive: [1] -0.013 | [2] 0.017 | [3] 0.014 | [4] -0.023 | [5] -0.032 | [6] 0.018 | [7] -0.009 | [8] 0.012 | [9] -0.025 | [10] 0.006

SEC62 (UniProt Q99442)
Chain of UniProt Q99442 (Q99442 whole entry, looked up): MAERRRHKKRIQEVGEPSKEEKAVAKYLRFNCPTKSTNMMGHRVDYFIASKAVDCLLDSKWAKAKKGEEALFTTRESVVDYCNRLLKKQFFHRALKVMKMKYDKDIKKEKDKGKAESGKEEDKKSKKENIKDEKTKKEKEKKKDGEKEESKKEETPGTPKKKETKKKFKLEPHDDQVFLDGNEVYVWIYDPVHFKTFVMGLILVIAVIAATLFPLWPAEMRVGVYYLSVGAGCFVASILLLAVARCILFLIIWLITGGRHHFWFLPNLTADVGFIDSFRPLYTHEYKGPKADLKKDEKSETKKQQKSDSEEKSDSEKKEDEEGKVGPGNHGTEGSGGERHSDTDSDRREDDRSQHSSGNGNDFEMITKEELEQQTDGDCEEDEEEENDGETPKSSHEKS
inactive: [1] -0.046 | [2] -0.008 | [3] 0.018 | [4] 0.046 | [5] -0.021 | [6] 0.036 | [7] -0.022 | [8] -0.017 | [9] -0.009 | [10] 0.042

R3HCC1 (UniProt Q9Y3T6)
inactive: [1] -0.015 | [2] -0.118 | [3] 0.055 | [4] 0.074 | [5] -0.086 | [6] 0.071 | [7] -0.008 | [8] 0.006 | [9] -0.016 | [10] -0.044

RPL28 (UniProt P46779)
inactive: [1] -0.012 | [2] -0.104 | [3] 0.006 | [4] -0.009 | [5] -0.037 | [6] 0.019 | [7] 0.016 | [8] -0.003 | [9] 0 | [10] -0.02

RPS9 (UniProt P46781)
inactive: [1] -0.034 | [2] 0.022 | [3] -0.03 | [4] -0.054 | [5] -0.016 | [6] -0.011 | [7] 0.011 | [8] 0.025 | [9] -0.018 | [10] -0.017

REEP5 (UniProt Q00765)
inactive: [1] 0.017 | [2] -0.041 | [3] 0.022 | [4] 0.036 | [5] 0.001 | [6] -0.008 | [7] -0.077 | [8] -0.008 | [9] 0.015 | [10] 0.025

RALGAPB (UniProt Q86X10)
Chain of UniProt Q86X10 (Q86X10 whole entry, looked up): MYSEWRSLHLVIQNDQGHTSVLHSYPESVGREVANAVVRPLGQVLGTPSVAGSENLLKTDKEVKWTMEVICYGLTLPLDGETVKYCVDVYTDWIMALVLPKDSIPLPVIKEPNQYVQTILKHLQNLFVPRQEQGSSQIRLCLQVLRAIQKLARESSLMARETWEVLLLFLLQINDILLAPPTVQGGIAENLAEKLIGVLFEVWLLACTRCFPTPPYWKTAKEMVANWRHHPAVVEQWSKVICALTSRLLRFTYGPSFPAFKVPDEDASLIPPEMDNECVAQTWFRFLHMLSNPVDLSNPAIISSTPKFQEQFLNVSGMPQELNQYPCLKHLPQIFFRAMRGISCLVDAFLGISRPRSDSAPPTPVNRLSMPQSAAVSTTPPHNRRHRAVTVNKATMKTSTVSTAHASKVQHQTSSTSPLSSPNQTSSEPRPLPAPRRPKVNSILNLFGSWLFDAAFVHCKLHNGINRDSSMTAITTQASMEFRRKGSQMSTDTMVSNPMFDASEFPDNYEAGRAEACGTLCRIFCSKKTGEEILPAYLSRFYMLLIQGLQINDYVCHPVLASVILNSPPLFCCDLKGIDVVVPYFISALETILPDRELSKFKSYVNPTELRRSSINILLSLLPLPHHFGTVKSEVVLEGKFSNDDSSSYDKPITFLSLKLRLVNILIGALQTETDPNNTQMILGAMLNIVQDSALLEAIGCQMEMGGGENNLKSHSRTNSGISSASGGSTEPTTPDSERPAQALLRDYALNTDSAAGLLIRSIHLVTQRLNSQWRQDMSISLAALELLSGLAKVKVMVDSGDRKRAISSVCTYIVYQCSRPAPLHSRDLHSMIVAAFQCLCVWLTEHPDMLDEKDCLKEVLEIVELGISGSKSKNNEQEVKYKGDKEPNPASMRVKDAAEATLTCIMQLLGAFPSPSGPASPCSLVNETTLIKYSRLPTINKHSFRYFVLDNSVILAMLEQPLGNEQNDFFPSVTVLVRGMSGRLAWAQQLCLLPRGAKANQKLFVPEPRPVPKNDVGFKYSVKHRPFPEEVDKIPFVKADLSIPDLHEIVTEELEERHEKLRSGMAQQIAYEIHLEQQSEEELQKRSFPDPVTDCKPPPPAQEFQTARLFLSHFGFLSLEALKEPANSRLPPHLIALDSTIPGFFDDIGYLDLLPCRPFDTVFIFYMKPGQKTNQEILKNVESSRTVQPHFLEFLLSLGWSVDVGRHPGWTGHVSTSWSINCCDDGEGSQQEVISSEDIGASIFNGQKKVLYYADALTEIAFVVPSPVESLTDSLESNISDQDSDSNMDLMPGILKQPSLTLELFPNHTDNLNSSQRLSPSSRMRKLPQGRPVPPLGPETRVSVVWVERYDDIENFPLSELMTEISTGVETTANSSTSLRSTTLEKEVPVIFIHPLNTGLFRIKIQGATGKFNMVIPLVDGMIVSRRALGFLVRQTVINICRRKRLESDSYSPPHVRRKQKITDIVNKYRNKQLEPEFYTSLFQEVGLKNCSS
inactive: [1] 0.024 | [2] -0.047 | [3] 0.051 | [4] 0.018 | [5] 0 | [6] -0.038 | [7] -0.074 | [8] -0.008 | [9] 0.049 | [10] 0.033

RDH14 (UniProt Q9HBH5)
inactive: [1] -0.019 | [2] 0.021 | [3] -0.056 | [4] -0.049 | [5] 0.037 | [6] 0.021 | [7] 0.024 | [8] 0.036 | [9] -0.057 | [10] 0.018

RDH10 (UniProt Q8IZV5)
inactive: [1] 0.043 | [2] 0.001 | [3] -0.019 | [4] 0.087 | [5] -0.028 | [6] -0.022 | [7] -0.013 | [8] 0.024 | [9] -0.023 | [10] 0.001

RASA3 (UniProt Q14644)
Chain of UniProt Q14644 (Q14644 whole entry, looked up): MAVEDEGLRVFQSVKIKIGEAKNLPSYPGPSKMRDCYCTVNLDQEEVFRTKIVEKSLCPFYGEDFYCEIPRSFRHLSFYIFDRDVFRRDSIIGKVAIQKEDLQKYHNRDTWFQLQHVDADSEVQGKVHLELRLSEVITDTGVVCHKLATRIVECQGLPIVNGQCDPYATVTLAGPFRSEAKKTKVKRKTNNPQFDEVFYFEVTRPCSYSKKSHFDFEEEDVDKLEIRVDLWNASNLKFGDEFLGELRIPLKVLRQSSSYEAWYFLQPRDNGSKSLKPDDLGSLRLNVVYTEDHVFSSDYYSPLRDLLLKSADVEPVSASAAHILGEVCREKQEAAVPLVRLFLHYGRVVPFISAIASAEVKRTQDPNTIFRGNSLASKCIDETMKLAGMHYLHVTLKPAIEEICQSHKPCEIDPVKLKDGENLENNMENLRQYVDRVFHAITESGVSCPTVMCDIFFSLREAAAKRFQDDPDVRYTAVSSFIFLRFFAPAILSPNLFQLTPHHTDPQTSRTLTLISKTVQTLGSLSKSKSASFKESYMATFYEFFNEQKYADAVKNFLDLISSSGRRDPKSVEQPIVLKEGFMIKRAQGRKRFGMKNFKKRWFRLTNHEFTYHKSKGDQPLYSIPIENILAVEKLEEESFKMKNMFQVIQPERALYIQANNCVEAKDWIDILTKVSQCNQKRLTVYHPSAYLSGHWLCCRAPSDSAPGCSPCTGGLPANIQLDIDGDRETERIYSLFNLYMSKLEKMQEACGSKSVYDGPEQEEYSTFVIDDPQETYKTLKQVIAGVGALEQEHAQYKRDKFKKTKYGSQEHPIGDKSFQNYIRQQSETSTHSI
inactive: [1] 0.02 | [2] -0.089 | [3] 0.045 | [4] -0.001 | [5] 0.046 | [6] 0.021 | [7] 0.004 | [8] -0.043 | [9] -0.005 | [10] 0.02

RNF149 (UniProt Q8NC42)
inactive: [1] -0.044 | [2] -0.03 | [3] 0.003 | [4] -0.046 | [5] 0.135 | [6] -0.021 | [7] -0.031 | [10] 0.068

SAMHD1 (UniProt Q9Y3Z3)
inactive: [1] 0.035 | [2] 0.036 | [3] 0.004 | [4] 0.015 | [5] 0.005 | [6] -0.021 | [7] -0.057 | [8] -0.065 | [9] 0.035 | [10] 0.013

RALGAPA1 isoform 6 (UniProt Q6GYQ0)
inactive: [1] 0.056 | [2] -0.093 | [3] 0.098 | [4] 0.065 | [5] -0.105 | [6] -0.064 | [7] -0.015 | [8] -0.042 | [9] 0.031 | [10] 0.004

RNF123 (UniProt Q5XPI4)
inactive: [1] 0.058 | [2] 0.016 | [3] -0.008 | [4] 0.029 | [5] 0.019 | [6] -0.015 | [7] -0.035 | [8] -0.005 | [9] 0.044 | [10] -0.019

RPAP1 (UniProt Q9BWH6)
inactive: [1] 0.05 | [2] -0.078 | [3] 0.019 | [4] 0.016 | [5] 0.007 | [6] -0.028 | [7] 0.001 | [8] -0.001 | [9] 0.02 | [10] 0.005

SESN2 (UniProt P58004)
Chain of UniProt P58004 (P58004 whole entry, looked up): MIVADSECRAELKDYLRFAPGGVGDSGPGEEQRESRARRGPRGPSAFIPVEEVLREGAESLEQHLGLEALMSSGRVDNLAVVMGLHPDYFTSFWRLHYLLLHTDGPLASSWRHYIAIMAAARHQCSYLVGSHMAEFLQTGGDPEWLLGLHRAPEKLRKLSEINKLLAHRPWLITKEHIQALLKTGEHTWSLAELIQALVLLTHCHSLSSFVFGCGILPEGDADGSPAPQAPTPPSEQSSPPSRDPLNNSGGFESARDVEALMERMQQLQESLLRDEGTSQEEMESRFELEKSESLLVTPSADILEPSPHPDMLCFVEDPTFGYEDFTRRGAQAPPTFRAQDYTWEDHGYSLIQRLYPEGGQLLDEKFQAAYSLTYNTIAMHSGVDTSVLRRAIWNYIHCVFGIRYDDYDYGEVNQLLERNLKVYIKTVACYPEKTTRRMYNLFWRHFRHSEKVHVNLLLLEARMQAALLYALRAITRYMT
inactive: [1] 0.043 | [2] 0.102 | [3] -0.007 | [4] -0.017 | [5] 0.023 | [6] -0.037 | [7] -0.07 | [8] 0.051 | [9] -0.014 | [10] -0.048

RIOK3 (UniProt O14730)
inactive: [1] 0.043 | [2] -0.114 | [3] -0.057 | [4] 0.029 | [5] -0.011 | [6] 0.023 | [7] 0.092 | [8] 0.016 | [9] -0.006 | [10] 0.016

SEC16A isoform 5 (UniProt O15027)
inactive: [1] 0.006 | [2] -0.019 | [3] 0.025 | [4] -0.016 | [5] -0.031 | [6] -0.038 | [7] -0.085 | [8] -0.022 | [9] 0.002 | [10] -0.005

RAP1B (UniProt P61224)
inactive: [1] -0.017 | [2] -0.085 | [3] 0.024 | [4] 0.016 | [5] -0.031 | [6] 0.006 | [7] -0.014 | [8] -0.033 | [9] -0.004 | [10] 0.014

RPL27 (UniProt P61353)
inactive: [1] 0.002 | [2] -0.02 | [3] -0.04 | [4] -0.033 | [5] 0.011 | [6] 0.011 | [7] 0.03 | [8] 0.052 | [9] -0.014 | [10] -0.014

REEP6 (UniProt Q96HR9)
inactive: [1] -0.023 | [2] -0.026 | [3] 0.008 | [4] 0.077 | [5] -0.06 | [6] -0.029 | [7] -0.069 | [8] 0.021 | [9] -0.022 | [10] -0.05

REXO4 (UniProt Q9GZR2)
Chain of UniProt Q9GZR2 (Q9GZR2 whole entry, looked up): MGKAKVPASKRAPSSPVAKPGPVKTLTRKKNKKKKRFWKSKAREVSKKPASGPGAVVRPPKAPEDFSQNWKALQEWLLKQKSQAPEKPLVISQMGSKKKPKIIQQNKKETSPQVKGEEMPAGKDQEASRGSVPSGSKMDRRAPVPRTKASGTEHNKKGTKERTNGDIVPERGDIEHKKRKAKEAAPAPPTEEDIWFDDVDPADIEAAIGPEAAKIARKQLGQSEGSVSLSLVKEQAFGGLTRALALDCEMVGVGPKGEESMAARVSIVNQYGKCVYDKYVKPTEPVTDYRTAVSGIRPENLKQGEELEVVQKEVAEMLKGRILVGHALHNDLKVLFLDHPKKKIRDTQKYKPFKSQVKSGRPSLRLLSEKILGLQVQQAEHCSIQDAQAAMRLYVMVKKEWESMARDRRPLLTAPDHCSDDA
inactive: [1] -0.041 | [2] -0.195 | [3] -0.041 | [4] -0.084 | [5] -0.052 | [6] 0.027 | [7] -0.033 | [8] -0.022 | [9] 0.003 | [10] -0.027

RECQL4 (UniProt O94761)
inactive: [1] -0.041 | [2] 0.023 | [3] -0.025 | [4] 0.195 | [5] -0.081 | [6] 0.018 | [7] -0.039 | [8] -0.035 | [9] 0.013 | [10] 0.015

RPS29 (UniProt P62273)
inactive: [1] 0.088 | [2] 0.023 | [3] 0.018 | [4] -0.064 | [5] -0.026 | [6] 0.017 | [7] 0.051 | [8] 0.018 | [9] -0.037 | [10] 0.046

SCML2 (UniProt Q9UQR0)
inactive: [1] 0.021 | [2] 0.038 | [3] 0.019 | [4] 0.068 | [5] -0.046 | [6] 0 | [7] -0.028 | [8] -0.003 | [9] 0.043 | [10] -0.01

RINT1 (UniProt Q6NUQ1)
inactive: [1] 0.056 | [2] 0.029 | [3] -0.01 | [4] 0.012 | [5] 0.03 | [6] -0.042 | [7] -0.048 | [8] -0.029 | [9] 0.067 | [10] 0.074
